Bioassay records from PubChem.
In the library only some 11% were active in any assay of this set; here they are far more common.
L3MBTL1 inh: L3MBTL1 (human) inhibition. Q9Y468. AlphaScreen L3MBTL1–H3K9me1 peptide binding. Potency, µM (highest dose often 57.1 µM), actives largely listed as inhibitors. actives 0.66% (n = 230,000). AID 485360; also: nearly all actives have a fitted effect of over 60% in size
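Displacement of a biotinylated histone H3(1-15) peptide monomethylated at Lys9 (75 nM) from L3MBTL1 (50 nM) was measured by AlphaScreen after a 30 min room-temperature compound incubation; cefsulodin titration served as intraplate control.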
BAZ2B block: BAZ2B (human) inhibition; AlphaScreen BAZ2B-H3K14Ac peptide displacement; Potency, µM (series often up to 114 µM), most hits filed as inhibitors; actives 4.4% (n = 360,000); Q9UIF8; also: nearly all actives have a fitted effect of over 60% in size
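AlphaScreen luminescence quantifies BAZ2B engagement of H3K14Ac peptide; the protein and biotinylated peptide are both at 50 nM final, buffer PBS pH 7.4 with 0.01% Tween-20, all steps at room temperature.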
JMJD2A Tudor: blocks the human JMJD2A Tudor domain; AlphaScreen JMJD2A-Tudor / H3K4me3 peptide binding; Potency, µM (doses to about 114 µM), hits mostly inhibitors; actives 4.4% (n = 390,000); AID 504339; also: nearly all actives have a fitted effect of over 50% in size
HP1b binding inh: inhibitors of HP1-beta chromodomain binding to methylated histone tails. actives 0.56% (n = 390,000). AID 540317. AlphaScreen HP1-beta / biotin-H3K9me3 peptide binding. Potency, µM (top dose mostly 114 µM), hits mostly inhibitors. P83916; also: nearly all actives have a fitted effect of over 70% in size
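Compound inhibition of the preformed complex between 50 nM HP1-beta and 50 nM biotinylated H3K9me3 peptide was read by AlphaScreen. Buffer was PBS pH 7.4 with 0.01% Tween-20. Incubations ran 30 min at room temperature, with 10 ug/mL donor/acceptor beads.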
G9a block: blocks human histone lysine methyltransferase G9a; Q96KQ7; G9a H3K9 monomethylation, AlphaScreen, 2 h; Potency, µM (series often up to 102 µM), usual class: inhibitors; actives 8.8% (n = 350,000); AID 504332; also: nearly all actives have a fitted effect of over 75% in size
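Readings reflect AlphaScreen signal from monomethyl-H3K9 antibody detection. HMT at 20 nM; substrate b-H3K9 500 nM; cofactor SAM 20 uM; 2 h RT reaction; compounds tested as titrations in qHTS with 15 min preincubation.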
Hits are given with their value; i = inactive; ? = inconclusive; nt = no result shown; ! = a repeat was not active; [ ] = remark or other dose. Calls follow the shape of the dose curve; as a rule, active = well fitted inhibition curve with a large enough effect; inconclusive = small, poorly fitted or top-dose-only effect; inactive = no such curve, though single readings can be large or run the other way.

SMILES	L3MBTL1 inh	BAZ2B block	JMJD2A Tudor	HP1b binding inh	G9a block
OC(COc1ccc(Br)cc1)Cn1ccnc1 (configuration not stated)	nt	i	i	i	79.4µM
O=C(COC(=O)C12CC3CC(CC(Cl)(C3)C1)C2)NCc1ccco1	nt	nt	i	i	nt
N#C/C(=C\c1ccc(-c2ccc(C(=O)O)cc2)o1)c1nc2ccccc2[nH]1	i	i	89µM	?	i
ClCc1csc(N/N=C/c2cccs2)n1	i	i	nt	nt	?
Cc1cc(C)cc(NC(=O)C(=O)NCC(c2cccnc2)N2CCc3ccccc3C2)c1 (configuration not stated)	nt	i	i	i	i
COc1cc(CNc2ccc(O)cc2)cc(Br)c1OCc1ccccc1F	?	?	?	?	11µM
CN1CCc2c(sc3c2C(=O)NC(c2ccco2)N3)C1 (configuration not stated)	i	nt	i	i	?
O=C(NCCCc1nc2ccccc2n1Cc1cccc(Cl)c1)c1ccco1	nt	i	i	i	i
C#CCOCCOCCOCCNc1nc(N2CCN(C(=O)[C@H]([C@@H](C)CC)n3cc([C@@H](N)Cc4ccc(O)cc4)nn3)CC2)nc(N2CCN(C(=O)[C@H](CCCCN)n3cc([C@@H](N)C(C)CC)nn3)CC2)n1 (some centres not stated)	i	79µM	50µM	i	?
CCC1CCCCN1CC(=O)N1CCCc2c1c(=O)oc1ccc(OCc3ccccc3)cc21 (configuration not stated)	nt	i	i	i	?
Cc1cc(=O)[nH]c2[nH][nH]c(=O)c12	nt	nt	6.31µM	i	nt
OCCn1c(-c2ccc3c(c2)OCO3)csc1=Nc1ccccc1	i	39.8µM	39.8µM	?	i[12.7 µM]
O=C(CC(NCc1ccccn1)C(=O)O)Nc1ccccc1Cl (configuration not stated)	20µM	2.8µM	20µM	i	i
COc1ccc(Br)cc1CNC(=O)c1cc(=O)[nH]c2ccc(S(=O)(=O)N3CCCCC3C)cc12 (configuration not stated)	nt	i	?	i	i
c1ccc(-c2ccccc2OCCCN2CCOCC2)cc1	i	18µM	7.9µM	?	nt
COc1cc(/C=C/C(=O)OCC(=O)NC2CC2)cc(S(=O)(=O)N2CCc3ccccc32)c1OC	i	i	i	i	56µM
O=C(Cn1c(=O)n(Cc2nc(-c3ccccc3)no2)c(=O)c2cc3c(cc21)OCO3)Nc1ccc(Cl)cc1	nt	i	i	i	i
CC(=O)c1ccc(N=c2scc(C)n2C(C)C)cc1	nt	?	?	i	45µM
Cc1ccc(C(=O)N2NC(c3ccc(F)cc3)C3C(=O)N(c4ccc(C)cc4)C(=O)C32)cc1 (configuration not stated)	i	i	i	i	i
Cc1ccc(Cl)c(OCCCN(C)Cc2ccccc2)c1	nt	32µM	1.1µM	45µM	1.8µM
COc1ccc(-c2c/c(=N\c3nc(-c4ccccc4)c(C)s3)c3ccccc3o2)cc1O	nt	50.1µM	?	?	?
CN(C)N=C1c2cc(S(=O)(=O)N3CCOCC3)ccc2-c2ccc(S(=O)(=O)N3CCOCC3)cc21	i	i	?	i	20µM
CCOc1ccc(C2C(C(=O)c3ccc(C)o3)=C(O)C(=O)N2CCN2CCOCC2)cc1OC (configuration not stated)	i	?	28µM	i	18µM
COC(=O)C1=C(C)N(c2ccccc2)C(=S)NC1c1ccccc1C(F)(F)F (configuration not stated)	?	?	?	i	50µM
CCOc1ccc(S(=O)(=O)/N=C(\N)c2ccccc2)cc1	i	i	i	i	35µM
SMILES	L3MBTL1 inh	BAZ2B block	JMJD2A Tudor	HP1b binding inh	G9a block
CCCCCNC(=O)C(=O)C1C(=O)Nc2ccccc21 (configuration not stated)	nt	79µM	?	i	nt
COc1ccc(N2CCN(C(=O)CCCC(=O)c3ccccc3)CC2)cc1	i	?	i	i	i
CC(NC(=S)NCCCN1CCOCC1)C12CC3CC(CC(C3)C1)C2 (configuration not stated)	nt	i	i	i	?
Cn1c(=O)n(C)c2cc([N+](=O)[O-])c(N3CCN(C(=O)c4ccccc4Cl)CC3)cc21	i	50.1µM	i	i	i
O=C(NC(=S)NNC(=O)c1ccccc1O)c1cccc([N+](=O)[O-])c1	nt	45µM	79µM	i	i[2.33 µM]
N#CCCN(Cc1cccnc1)S(=O)(=O)c1ccc(S(=O)(=O)N2CCCCCC2)cc1	i	i	i	i	i
O=C1N=C(N2CCN(c3ccccc3)CC2)S/C1=C/c1cccs1	?	i	i	i	i
COc1ccc(C(C)C)cc1S(=O)(=O)NCCc1c(C)[nH]c2ccc(C)cc12	nt	?	50µM	i	?
COc1ccc(C(C)C)cc1S(=O)(=O)NCCc1c(C)[nH]c2c(Cl)cccc12	nt	28µM	?	i	?
CC(C)CNc1cc(NC2CCCCC2)c2c3c(onc13)-c1ccccc1C2=O	nt	25.1µM	28.2µM	?	10µM
CNCCC=C1c2ccccc2C=Cc2ccccc21	nt	nt	i	i	i[21.5 µM]
COc1cccc(Nc2nc(-c3sc(NC(=O)CC(C)C)nc3C)cs2)c1	i	?	?	i	?
CCCc1cc(N2CCN(c3cc(Cl)ccc3C)CC2)n2cnnc2n1	nt	i	i	i	i
CCn1cc(S(=O)(=O)c2ccc(C)cc2)c(=O)c2cc(F)c(N3CCCCCC3)cc21	nt	i	i	i	i
CCc1cnc2c(c1SCc1c(F)cccc1Cl)c(=O)n(C)c(=O)n2C	nt	i	i	i	i
COc1ccc(CCn2c(=N)c(C(=O)N3CCN(C)CC3)cc3c(=O)n4ccccc4nc32)cc1	i	i	i	i	39.8µM
O=C(CSc1nnc(-c2cccs2)n1-c1ccccc1)NCc1ccc2c(c1)OCO2	nt	i	i	i	i[12.7 µM]
CC1(C)OC(=O)C(=Cc2ccc(-c3ccc(Cl)c(C(=O)O)c3)o2)C(=O)O1	6.3µM	79µM	?	i	14µM
COCCNC(=O)CCCn1c(SCc2ccccc2C)nc2c(sc3ccccc32)c1=O	nt	i	i	i	i
COc1ccc(OCCCN2CCCCCC2)cc1	nt	i	?	i	i[2.33 µM]
CCn1nc(C)cc1C(=O)N1CCCC(Nc2ccc(C(C)C)cc2)C1 (configuration not stated)	nt	?	i	i	50µM
CCCCOc1ccc(C(=O)N2CCC(c3nc4ccccc4o3)CC2)cc1	nt	i	i	i	i
CC(=O)NCc1cn2c(C)csc2n1	i	i	i	i	i
Cc1ccc(NC(=O)c2sc3nc(-c4ccncc4)ccc3c2N)cc1	nt	i	i	i	?
COc1cccc(CN2CCC(C(=O)N3CCN(Cc4ccc5c(c4)OCO5)CC3)CC2)c1OC	nt	i	3.16µM	?	i
SMILES	L3MBTL1 inh	BAZ2B block	JMJD2A Tudor	HP1b binding inh	G9a block
COc1cccc(/C=C/C(=O)c2c(O)cc(C)oc2=O)c1O	nt	?	i	i	?
CC1(C)CC(=O)c2cc(C#N)c(=O)n(-c3ccc(Cl)cc3)c2C1	nt	i	i	i	14µM
O=C(NCC(c1ccco1)N1CCN(c2ccc(F)cc2)CC1)c1cccs1 (configuration not stated)	i	?	i	i	?
Cc1nnc(NC(=O)c2nc(S(=O)(=O)Cc3ccccc3)ncc2Cl)s1	nt	50µM!	32µM	i	40µM
CC1(C)Cc2[nH]c(=S)c(C#N)cc2CO1	i	25.1µM	6.31µM	i	0.708µM
CCC1(C)CN=C(c2ccccc2)NC1 (configuration not stated)	nt	nt	35.5µM	i	nt
CCOc1ccc(/C=C/c2nc(C#N)c(NC(C)c3ccccc3)o2)cc1 (configuration not stated)	nt	i	i	i	i
CN=C(N)NCCC[C@H](N)C(=O)O	i	i	i	i	?
Cc1ccc(-n2nnnc2CNC(=O)c2ccccc2F)cc1C	nt	i	i	i	i
